Test results published in PubChem BioAssay (Tox21).
Inconclusive results are not listed. A call without a number means that no potency is given here. Active and inactive are the calls of the source. Unless noted, calls come from the whole dose curve; as a rule, active = well fitted cell-killing curve with a large enough effect in the repeat runs (not every such curve was filed as active); inconclusive = weak or mixed curves, or effect the other way; inactive = no such curve, though single readings can be large or run the other way.

Target: Bile acid receptor (Homo sapiens) (UniProt Q96RI1)
Assay: qHTS assay to identify small molecule agonists of the farnesoid-X-receptor (FXR) signaling pathway (AID 743220; active = well fitted activation curve with a large enough effect in the signal ratio in the repeat runs, not every such curve was filed as active; the % refers to the signal ratio)
Conditions: HEK293T FXR-UAS-bla, beta-lactamase FRET ratio, 16 h; series mostly up to 62.6 µM
Method in brief: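 FXR-UAS-bla HEK 293T cells carrying a UAS-driven beta-lactamase reporter were plated for 5 h at 37C/5% CO2, then exposed to DMSO-dissolved Tox21 10K compounds for 16 h at 37C. A LiveBLAzer B/G FRET substrate was loaded for 2 h at room temperature before fluorescence reading.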

Chain of Bile acid receptor (Homo sapiens) (Q96RI1 whole entry, looked up): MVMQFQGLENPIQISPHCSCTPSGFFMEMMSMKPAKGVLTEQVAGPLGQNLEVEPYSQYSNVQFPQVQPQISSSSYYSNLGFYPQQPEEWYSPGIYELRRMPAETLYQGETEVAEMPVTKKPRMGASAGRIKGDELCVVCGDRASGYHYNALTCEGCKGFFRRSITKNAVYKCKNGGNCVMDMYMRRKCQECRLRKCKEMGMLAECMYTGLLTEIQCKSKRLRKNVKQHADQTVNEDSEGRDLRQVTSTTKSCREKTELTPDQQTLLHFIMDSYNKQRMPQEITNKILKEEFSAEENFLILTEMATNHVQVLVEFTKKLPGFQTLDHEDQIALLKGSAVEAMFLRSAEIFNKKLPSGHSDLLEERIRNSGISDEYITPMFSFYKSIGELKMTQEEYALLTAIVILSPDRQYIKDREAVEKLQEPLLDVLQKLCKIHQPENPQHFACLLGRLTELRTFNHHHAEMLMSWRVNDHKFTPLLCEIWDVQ

Structure (SMILES) | Potency
N#CC1(c2ccc(F)cc2)CCC(=O)CC1 | inactive
COc1cccc(N)c1 | inactive
Cc1ccc(O)c2ncccc12 | inactive
O=c1[nH]sc2cc(Cl)ccc12 | inactive
OCCN1CCN(CC/C=C2/c3ccccc3Sc3ccc(C(F)(F)F)cc32)CC1 | inactive
O=C(N/N=C/c1ccccc1O)c1ccncc1 | inactive

Tested on: not listed separately
Assay: qHTS assay to identify small molecule antagonists of the farnesoid-X-receptor (FXR) signaling pathway - cell viability counter screen (AID 743221); note: nearly all actives have a fitted effect of over 50% in size; note: potency is the fitted concentration of half-maximal effect
Conditions: FXR-bla HEK293T viability, CellTiter-Glo luminescence, 16 h; series mostly up to 62.6 µM
Method in brief: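 CellTiter-Glo, 30 min RT, luminescence; same wells as the LiveBLAzer FRET read. Cells: FXR-UAS-bla HEK 293T. Treatment: compound with chenodeoxycholic acid 50 uM final, 16 h at 37 C.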

Structure (SMILES) | Potency
CCCCCCCCOC(=O)c1ccc(O)cc1 | inactive
N#CC1(c2ccc(F)cc2)CCC(=O)CC1 | inactive
Cc1cccc(N(C)C(=S)Oc2ccc3c(c2)C2CCC3C2)c1 (centres undefined) | inactive
O=c1cc(-c2ccc(O)cc2)oc2cc(O)cc(O)c12 | inactive
Cc1oc(-c2ccccc2)nc1CCC(=O)c1ccc(CC2SC(=O)NC2=O)cc1 (centres undefined) | inactive
NC(=O)C1(N2CCCCC2)CCN(CCCN2c3ccccc3CCc3ccc(Cl)cc32)CC1 | 29.8 µM (active)
COc1cccc(N)c1 | inactive
CC1=C(C(=O)OC(C)C)C(c2cccc([N+](=O)[O-])c2)C(C(=O)OC2CN(C(c3ccccc3)c3ccccc3)C2)=C(N)N1 (centres undefined) | 26.6 µM (active)
COC(=O)C1=C(C)NC(C)=C(C(=O)OCCc2ccc(N3CCN(C(c4ccccc4)c4ccccc4)CC3)cc2)C1c1cccc([N+](=O)[O-])c1 (centres undefined) | inactive
OCCN(CCO)c1nc(N2CCCCC2)c2nc(N(CCO)CCO)nc(N3CCCCC3)c2n1 | inactive
CCCCCCCC(=O)[O-].CCCCCCCC(=O)[O-].[Zn+2] | inactive
CN(C)[C@@H]1C(=O)C(C(N)=O)=C(O)[C@@]2(O)C(=O)C3=C(O)c4c(O)cccc4C[C@H]3C[C@@H]12 | inactive
O=[N+]([O-])c1cc([N+](=O)[O-])c2ccc(S(=O)(=O)O)cc2c1O | inactive
Cc1[nH]nc2c1N=C(c1ccccc1Cl)c1cc([N+](=O)[O-])ccc1N2 | inactive
CN(C)CCCOC1(Cc2ccccc2)CCCCCC1 | inactive
C/C(=C(/OCCOc1ccc(Cl)cc1)c1ccc(Cl)cc1Cl)n1ccnc1 | inactive
CN1CCC(Nc2ncc3ncnc(Nc4ccc(F)c(Cl)c4)c3n2)CC1 | 29.8 µM (active)
OCCN1CCN(CC/C=C2/c3ccccc3Sc3ccc(C(F)(F)F)cc32)CC1 | 23.7 µM (active)
O=C(N/N=C/c1ccccc1O)c1ccncc1 | inactive
CCc1cc(SCc2sc(-c3ccc(C(F)(F)F)cc3)nc2CN2CCN(c3ccc(OC)cc3)CC2)ccc1OCC(=O)O | 19.5 µM (active)
Nc1cc(C(F)(F)F)ccc1S | inactive
Nc1nc2ccccc2n1Cc1ccc(F)cc1 | inactive
CCCCCCCCNC(C)C(O)c1ccc(SC(C)C)cc1 (centres undefined) | 23.7 µM (active)
CCCCC(CC)COC(=O)c1ccccc1C(=O)O (centres undefined) | inactive
COC(=O)c1cc(Cl)ccc1OC | inactive
Nc1ccc2c3c(cccc13)-c1ccccc1-2 | inactive
Cc1cc(=O)oc2cc(N(C)C)ccc12 | inactive
O=C(Oc1ccccc1)c1ccccc1C(=O)Oc1ccccc1 | inactive

Target: Vitamin D3 receptor (Homo sapiens) (UniProt P11473)
Assay: qHTS assay to identify small molecule agonists of the vitamin D receptor (VDR) signaling pathway (AID 743222; calls by dose curve; note: potency is the fitted concentration of half-maximal effect)
Conditions: HEK293T VDR-UAS-bla, beta-lactamase FRET ratio, 16 h; series mostly up to 63.5 µM
Method in brief: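 Beta-lactamase reporter readout (LiveBLAzer B/G FRET, 2 h RT) in VDR-bla cells after 16 h compound treatment at 37C, 5% CO2; cells pre-incubated 4 h before pin transfer of DMSO solutions.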

Chain of Vitamin D3 receptor (Homo sapiens) (P11473 whole entry, looked up): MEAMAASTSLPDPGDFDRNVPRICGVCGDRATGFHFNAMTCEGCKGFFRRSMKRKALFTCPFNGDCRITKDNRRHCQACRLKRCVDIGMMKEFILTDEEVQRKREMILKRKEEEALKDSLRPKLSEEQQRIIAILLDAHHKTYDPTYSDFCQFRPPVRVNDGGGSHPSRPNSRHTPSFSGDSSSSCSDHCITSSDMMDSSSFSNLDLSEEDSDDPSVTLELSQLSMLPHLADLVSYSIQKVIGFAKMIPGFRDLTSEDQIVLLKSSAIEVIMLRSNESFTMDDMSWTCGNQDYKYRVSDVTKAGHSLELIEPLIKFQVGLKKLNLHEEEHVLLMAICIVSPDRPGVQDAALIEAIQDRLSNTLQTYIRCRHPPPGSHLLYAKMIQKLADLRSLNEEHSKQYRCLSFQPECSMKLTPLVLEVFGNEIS

Structure (SMILES) | Potency
N#CC1(c2ccc(F)cc2)CCC(=O)CC1 | inactive
COC(=O)C1=C(C)NC(C)=C(C(=O)OCCc2ccc(N3CCN(C(c4ccccc4)c4ccccc4)CC3)cc2)C1c1cccc([N+](=O)[O-])c1 (centres undefined) | inactive
CCCCCCCC(=O)[O-].CCCCCCCC(=O)[O-].[Zn+2] | inactive
CN(C)CCCOC1(Cc2ccccc2)CCCCCC1 | inactive
C/C(=C(/OCCOc1ccc(Cl)cc1)c1ccc(Cl)cc1Cl)n1ccnc1 | inactive
Cc1cccc2c1cc1ccc3cccc4ccc2c1c34 | 3.16 µM (active)
CCC(CN)=C(c1ccccc1)c1ccccc1 | inactive
Nc1cc(C(F)(F)F)ccc1S | inactive
Nc1nc2ccccc2n1Cc1ccc(F)cc1 | inactive
COC(=O)c1cc(Cl)ccc1OC | inactive
Clc1ccc(C(Cn2ccnc2)OCc2ccc(Sc3ccccc3)cc2)c(Cl)c1 (centres undefined) | inactive

Target: Vitamin D3 receptor (Homo sapiens) (UniProt P11473)
Assay: qHTS assay to identify small molecule antagonists of the vitamin D receptor (VDR) signaling pathway (AID 743223; active = well fitted inhibition curve with a large enough effect in the signal ratio in the repeat runs, not every such curve was filed as active; the % refers to the signal ratio; note: potency is the fitted concentration of half-maximal effect)
Conditions: VDR-UAS-bla HEK293T, beta-lactamase FRET ratio, 16 h; series mostly up to 61 µM
Method in brief: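 After VDR-bla cells are plated and left 4 h at 37C, DMSO-dissolved compounds and 3 nM (final) calcitriol agonist are added. Incubation continues 16 h at 37C; FRET beta-lactamase substrate then develops 2 h at room temperature.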

Structure (SMILES) | Potency
N#CC1(c2ccc(F)cc2)CCC(=O)CC1 | inactive
Cc1oc(-c2ccccc2)nc1CCC(=O)c1ccc(CC2SC(=O)NC2=O)cc1 (centres undefined) | inactive
COc1cccc(N)c1 | inactive
CN(C)CCCOC1(Cc2ccccc2)CCCCCC1 | inactive
C/C(=C(/OCCOc1ccc(Cl)cc1)c1ccc(Cl)cc1Cl)n1ccnc1 | inactive
Cc1cccc2c1cc1ccc3cccc4ccc2c1c34 | inactive
O=C(N/N=C/c1ccccc1O)c1ccncc1 | 19 µM (active)
CCC(CN)=C(c1ccccc1)c1ccccc1 | inactive
COC(=O)c1cc(Cl)ccc1OC | inactive
